The values that follow come from PubChem BioAssay.

Experiment [1] has as its system TRPC4 beta (transient receptor potential cation channel C4), mouse. The experiment is described as follows: TRPC4 cation channel opening, retest – cell-based, Fluo4 calcium, HEK293 TRPC4beta/mu-opioid, duplicates, 10 µM, confirmation (AID 2426;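 active means fluorescence ratio normalized to control raised more than 50% in primary screen plus both repeat runs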;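 on activation: percent rise of integrated ratio over buffer wells lacking compound which define 0%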). Particulars: Fluo4 calcium fluorescence, at 10 µM; stronger effect = higher value.
Experiment [2] relates to transient receptor potential cation channel C4 beta (TRPC4), mouse. The experiment is described as follows: TRPC4 cation channel opening, second retest – cell-based, second round, Fluo4, HEK293 TRPC4beta/mu-opioid, 1 µM, confirmation (AID 2461;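 active means primary screen active and over 50% activation in each of two duplicate runs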). Particulars: Fluo4 calcium fluorescence, at 1 µM; stronger effect = higher value.
Experiment [3] relates to TRPC4 (transient receptor potential cation channel C4 beta), mouse. The experiment in a line: potentiation of DAMGO EC20 TRPC4 response – cell-based, second round, Fluo-4, HEK293 TRPC4beta/mu-opioid, 1 µM, confirmation (AID 2554;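 active means primary screen hit whose fluorescence ratio, in both repeats, exceeds the weak agonist control mean by 3 SD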). The following applies: DAMGO EC20, Fluo-4 calcium flux, at 1 µM; stronger effect = higher value. Background: Calcium flux is commonly read through the fluorescence of an indicator in the cells.

For experiment [4], the system named is TRPC4 beta (transient receptor potential cation channel C4), mouse. The experiment in a line: potentiation of DAMGO EC20 TRPC4 response – cell-based, Fluo-4, HEK293 TRPC4beta/mu-opioid, confirmation (AID 2555;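 active means primary screen hit whose calcium fluorescence ratio, in both repeats, exceeds the weak agonist control mean by 3 SD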). Particulars: DAMGO EC20, Fluo-4 calcium flux, at 10 µM; stronger effect = higher value.
For experiment [5], the target named is Short transient receptor potential channel 4 (Mus musculus) (UniProt Q9QUQ5). The experiment is described as follows: blockers of DAMGO-evoked TRPC4 calcium flux – cell-based, Fluo4, HEK293 TRPC4beta/mu-opioid, confirmation (AID 2636;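 active means calcium signal cut by more than 3 SD below the full-agonist control yet still positive, in both repeats and the earlier primary screen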). The following applies: at 10 µM; stronger effect = higher value.
Sequence of Short transient receptor potential channel 4 (Mus musculus) (Q9QUQ5 whole entry, looked up): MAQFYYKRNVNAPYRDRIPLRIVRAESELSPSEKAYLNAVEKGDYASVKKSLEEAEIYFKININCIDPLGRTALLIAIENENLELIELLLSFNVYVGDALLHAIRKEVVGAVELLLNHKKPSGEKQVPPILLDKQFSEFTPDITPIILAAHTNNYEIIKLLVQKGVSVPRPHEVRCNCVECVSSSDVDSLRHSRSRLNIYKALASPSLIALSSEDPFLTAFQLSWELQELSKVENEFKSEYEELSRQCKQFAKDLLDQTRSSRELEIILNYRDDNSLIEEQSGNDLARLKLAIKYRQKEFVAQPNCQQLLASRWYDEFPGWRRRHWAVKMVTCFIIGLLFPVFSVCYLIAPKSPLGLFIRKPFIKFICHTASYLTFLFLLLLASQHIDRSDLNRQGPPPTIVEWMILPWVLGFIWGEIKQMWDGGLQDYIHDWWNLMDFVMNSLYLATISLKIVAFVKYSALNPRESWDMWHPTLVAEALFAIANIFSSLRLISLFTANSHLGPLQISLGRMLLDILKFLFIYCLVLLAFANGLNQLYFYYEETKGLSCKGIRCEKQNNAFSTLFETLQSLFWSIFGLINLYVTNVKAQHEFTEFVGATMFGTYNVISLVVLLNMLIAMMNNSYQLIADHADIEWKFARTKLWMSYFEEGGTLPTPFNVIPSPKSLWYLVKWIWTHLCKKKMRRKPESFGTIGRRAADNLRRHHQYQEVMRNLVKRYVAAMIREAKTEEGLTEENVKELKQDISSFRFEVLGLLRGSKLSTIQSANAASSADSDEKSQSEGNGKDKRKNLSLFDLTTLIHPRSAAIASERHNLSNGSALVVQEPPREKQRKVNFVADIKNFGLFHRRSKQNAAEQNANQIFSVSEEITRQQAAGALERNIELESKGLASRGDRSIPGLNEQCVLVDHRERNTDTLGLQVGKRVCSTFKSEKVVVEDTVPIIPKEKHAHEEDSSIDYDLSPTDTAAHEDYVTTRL
Experiment [6] has the same target. The experiment in a line: blockers of DAMGO-evoked TRPC4 calcium flux – cell-based, second round, Fluo4, HEK293 TRPC4beta/mu-opioid, 1 µM, confirmation (AID 2637;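 active means calcium signal ratio cut to more than 3 SD under the fully stimulated control mean yet still positive, in both repeats and the primary screen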). The following applies: at 1 µM; stronger effect = higher value.
The target is the same in experiment [7]. The experiment in a line: calcium entry via TRPC4 opening agents – cell-based, HEK293 TRPC4/mu-opioid, Fluo-4 calcium, dose response (AID 434937).
For experiment [8] the target is unchanged. The experiment in a line: potentiation of DAMGO-evoked TRPC4 calcium signal – cell-based, HEK293 TRPC4/mu-opioid, Fluo-4 calcium, EC20 DAMGO, dose response (AID 434941;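 active means earlier screen potentiator hit that boosts the TRPC4 ion channel at some dose, with a dose response; inactive means no potentiation, no dose response, or not a prior hit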;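 further: calcium entry triggered by an EC20 dose of DAMGO at the co-expressed mu-opioid receptor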).
For experiment [9] the target is unchanged. The experiment in a line: block of DAMGO-driven TRPC4 calcium entry – cell-based, HEK293 TRPC4/mu-opioid, Fluo-4 calcium, dose response (AID 434942;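 active means primary screen inhibitor hit that blocks the TRPC4 channel at some tested dose, yielding a dose curve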).
The target of experiment [10] is Short transient receptor potential channel 6 (Mus musculus) (UniProt Q61143). The experiment is described as follows: TRPC6 blockade by TRPC4 inhibitor hits – cell-based, HEK293, membrane potential dye, duplicate, selectivity assay for TRPC4 inhibitor project, confirmation (AID 434948;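 active means active in primary screen and both duplicates, each dropping signal beyond three positive-control SD with fluorescence still positive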). The following applies: HEK293 TRPC6, membrane potential dye fluorescence, at 10 µM, stimulated with maximal-effect acetylcholine; stronger effect = higher value.
Sequence of Short transient receptor potential channel 6 (Mus musculus) (Q61143 whole entry, looked up): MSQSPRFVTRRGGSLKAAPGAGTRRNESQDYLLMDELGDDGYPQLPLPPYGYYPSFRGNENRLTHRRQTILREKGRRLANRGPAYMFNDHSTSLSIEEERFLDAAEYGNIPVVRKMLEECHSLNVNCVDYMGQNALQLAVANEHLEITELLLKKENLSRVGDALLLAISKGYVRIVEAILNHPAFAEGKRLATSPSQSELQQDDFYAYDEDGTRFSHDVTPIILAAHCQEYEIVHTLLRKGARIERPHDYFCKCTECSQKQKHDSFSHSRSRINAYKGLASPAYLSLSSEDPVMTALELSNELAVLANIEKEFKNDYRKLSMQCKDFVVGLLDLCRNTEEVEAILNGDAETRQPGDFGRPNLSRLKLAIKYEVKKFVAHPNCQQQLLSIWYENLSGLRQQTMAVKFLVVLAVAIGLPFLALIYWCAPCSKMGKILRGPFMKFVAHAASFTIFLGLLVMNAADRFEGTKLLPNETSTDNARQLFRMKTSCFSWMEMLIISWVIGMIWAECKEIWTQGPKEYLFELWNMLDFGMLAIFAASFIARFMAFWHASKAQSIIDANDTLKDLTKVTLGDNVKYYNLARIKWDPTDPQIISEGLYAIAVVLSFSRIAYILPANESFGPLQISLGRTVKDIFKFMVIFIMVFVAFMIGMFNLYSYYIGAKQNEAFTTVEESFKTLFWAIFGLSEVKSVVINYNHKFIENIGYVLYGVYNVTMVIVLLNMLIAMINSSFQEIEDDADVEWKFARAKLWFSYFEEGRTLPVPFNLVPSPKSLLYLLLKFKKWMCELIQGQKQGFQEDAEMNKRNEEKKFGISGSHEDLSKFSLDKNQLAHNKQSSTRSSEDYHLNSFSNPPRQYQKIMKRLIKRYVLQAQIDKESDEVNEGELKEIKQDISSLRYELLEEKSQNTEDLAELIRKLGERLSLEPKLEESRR

The target is the same in experiment [11]. The experiment is described as follows: TRPC6 opening by TRPC4 activator hits – cell-based, HEK293, membrane potential dye, duplicate, selectivity assay for TRPC4 activator project, confirmation (AID 434950;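 active means membrane potential signal rise above negative control mean plus 3 SD in both duplicates, also active in the earlier TRPC4 screen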). The following applies: HEK293 TRPC6, membrane potential fluorescence, at 10 µM; activation: stronger effect = higher value; outcome: activation.
Experiment [12] shares this target. The experiment in a line: positive modulators of mouse TRPC6 channel – HEK293 cells, membrane potential dye, duplicate, selectivity assay for TRPC4 potentiator project, confirmation (AID 434952;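 active means compound raising the membrane signal above positive-control mean plus 3 SD in both repeats, and a primary screen hit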). The following applies: HEK293 TRPC6, membrane potential dye fluorescence, at 10 µM, maximal acetylcholine added after compound; stronger effect = higher value.
For experiment [13], the target named is Short transient receptor potential channel 4 (Mus musculus) (UniProt Q9QUQ5). The experiment is described as follows: calcium flux activators in TRPC4/5HT1a cells, counter-screen for TRPC4 activator project, cell-based, second counter screen, HEK293 TRPC4/5HT1a, Fluo-4 (AID 434977;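 active means calcium signal rise above buffer-control mean plus 5 SD in both duplicates, and also a hit in the primary screen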;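 on activation: plate controls were assay buffer for no effect and maximal serotonin response for full effect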). The following applies: Fluo-4 calcium flux, at 10 µM; stronger effect = higher value.
A short description of experiment [14]: serotonin-gated TRPC4 signal block – cell-based, second counter screen, HEK293 TRPC4/5HT1a, Fluo-4, counter-screen for TRPC4 inhibitor project, confirmation (AID 434978;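 active means primary screen active whose calcium signal fell more than 3 SD beyond the full-serotonin control mean in both duplicate plates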;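 further: serotonin given first at submaximal then at maximal dose after compound preincubation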). Particulars: Fluo-4 calcium flux, at 10 µM, serotonin added to trigger calcium flux; stronger effect = higher value.
Experiment [15] deals with TRPC4 (mouse), co-expressed with 5HT1a in HEK293. The experiment in a line: enhancement of serotonin-evoked TRPC4 response – cell-based, second counter screen, HEK293 TRPC4/5HT1a, Fluo-4, counter-screen for TRPC4 potentiator project, confirmation (AID 434979;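 active means signal rise over 3 SD above mean of control wells given weak agonist, in both repeats and first screen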). The following applies: Fluo-4 calcium flux, at 10 µM, serotonin added at its EC20 dose; stronger effect = higher value. In general terms: A counterscreen serves to expose hits that act by an unwanted route or on another target.

The nature of experiment [16]: nonspecific calcium rise without TRPC4 – cell-based, HEK293 mu-opioid receptor line, counter-screen for TRPC4 activator project, confirmation (AID 449723;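 active means hit in primary screen, with calcium signal over 5 SD above buffer well mean in both duplicates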;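 further: counter screen cells carry the mu-opioid receptor alone and lack TRPC4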). Particulars: HEK293 mu-opioid cells, Fluo-4 calcium fluorescence, at 10 µM; stronger effect = higher value.
Experiment [17] can be described thus: nonspecific potentiation of DAMGO calcium response – cell-based, HEK293 mu-opioid receptor line, counter-screen for TRPC4 allosteric potentiator project, confirmation (AID 449724;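 active means calcium signal rise more than 3 SD above the low-dose agonist control mean, in both duplicate plates and the primary screen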;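 further: HEK293 cells carrying mu-opioid receptor only with no TRPC4 channel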). Particulars: HEK293 mu-opioid receptor cells, Fluo-4 calcium flux, at 10 µM, compound added before EC20 DAMGO stimulus; stronger effect = higher value.

For part of these data: Entries with a potency or affinity are not part of this list. Calls of active or inactive are those of the source.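 How the source made its calls, unless noted: active means primary screen activator hit with a dose response curve and TRPC4 channel activation at any tested dose; inactive means no activation, no dose response, or not a primary hit.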

As for `C/C(=N/Nc1ccnc2cc(Cl)ccc12)c1ccc(N)cc1`, the result in [1], in [2], in [3], in experiment [4], in experiment [5] and in [6] was inactive. Further, the result in experiment [7], in experiment [8], in [9], in [10], in [11] and in experiment [12] was inactive. Moreover, the result in [13], in [14], in experiment [15], in [16] and in [17] was inactive.

As for `CN1CCN(c2ccc(Cl)cc2NC(=O)/C=C/c2cccc(F)c2)CC1`, the outcome in [1], in [2], in [4], in [5], in experiment [6] and in experiment [7] was inactive. In addition, the result in experiment [8], in [9], in [10], in experiment [11], in experiment [12] and in experiment [13] was inactive. In addition, the result in experiment [14], in experiment [16] and in experiment [17] was inactive. The figures for the potentiation in [3] and in [15] were 11% (active) and 41.1% (active), respectively.

In the case of `COCCn1c(SCC(=O)Nc2ccc(S(=O)(=O)N3CCOCC3)cc2)nc2ccccc21`, the result in experiment [1], in experiment [2], in experiment [3], in experiment [5], in experiment [6] and in [7] was inactive. For the same compound, the result in [8], in experiment [9], in [10], in experiment [11], in experiment [12] and in [13] was inactive. Also, the outcome in [14], in [16] and in experiment [17] was inactive. In addition, the figures for the potentiation in experiment [4] and in experiment [15] were 12% (active) and 26.5% (active), respectively.

Take `CC(=O)c1c(O)c(C)c(O)c2c1OC1=CC(=O)C(C(C)=O)C(=O)[C@@]12C` (stereo not given in full): the activation was 246% (active) in [1], 20.7% (active) in experiment [13] and 43.3% (active) in experiment [16]. Further, the result in experiment [2], in experiment [3], in experiment [4], in experiment [5], in experiment [6] and in [7] was inactive. The outcome in experiment [8], in experiment [9], in experiment [10], in experiment [11], in experiment [12] and in [14] was inactive. Also, the outcome in experiment [15] and in experiment [17] was inactive.

As for `CCOCCCNCc1ccc(OCc2ccccc2Cl)cc1`, the result in experiment [1], in experiment [2], in [3], in [4], in [5] and in [6] was inactive. Also, the result in [7], in experiment [8], in [9], in [10], in [11] and in [12] was inactive. Moreover, the outcome in experiment [13], in experiment [14], in [15], in experiment [16] and in experiment [17] was inactive.

In the case of `N=c1c2c3c(sc2ncn1Cc1ccccc1)CCCC3`, the outcome in experiment [1], in [2], in experiment [3], in [4], in experiment [5] and in experiment [6] was inactive. For the same compound, the result in experiment [7], in [8], in [9], in [10], in experiment [11] and in experiment [12] was inactive. Moreover, the outcome in experiment [13], in experiment [14], in [15], in [16] and in [17] was inactive.

Consider `CC(=O)Nc1ccc(CN2CCCC(CO)(Cc3ccccc3C)C2)cc1` (stereo not given), for which the result in [1], in experiment [2], in experiment [3], in [4], in experiment [5] and in [6] was inactive. The outcome in experiment [7], in experiment [8], in experiment [9], in experiment [10], in experiment [11] and in [12] was inactive. Besides, the result in [13], in [14], in experiment [15], in experiment [16] and in experiment [17] was inactive.

On to `Cc1[nH]n2c(=O)c3c(nc2c1-c1ccccc1)CCC3`, for which the result in experiment [1], in experiment [2], in experiment [3], in experiment [4], in experiment [6] and in experiment [7] was inactive. In addition, the outcome in experiment [8], in experiment [9], in experiment [10], in experiment [11], in experiment [12] and in experiment [13] was inactive. For the same compound, the result in experiment [14], in experiment [15], in [16] and in experiment [17] was inactive. The inhibition (in general, the relative decrease from the control value, in per cent) in experiment [5] was 76% (active).

Regarding `COc1cc(/C=C2\C(=O)ON=C2c2ccccc2)cc(Cl)c1O`, the outcome in [1], in experiment [2], in [3], in experiment [4], in [6] and in experiment [7] was inactive. The outcome in [8], in experiment [9], in experiment [10], in experiment [11], in experiment [12] and in experiment [13] was inactive. Further, the result in [14], in [15], in experiment [16] and in experiment [17] was inactive. Also, the inhibition in experiment [5] is 76% (active).

For the compound `Cc1ccc(/C=N/NC(=O)C2COc3ccccc3O2)s1` (stereo not given), the result in experiment [1], in experiment [2], in [3], in experiment [4], in experiment [5] and in experiment [6] was inactive. Moreover, the outcome in experiment [7], in [8], in experiment [9], in experiment [10], in experiment [11] and in [12] was inactive. Besides, the outcome in experiment [13], in experiment [14], in [16] and in experiment [17] was inactive. Moreover, the potentiation in experiment [15] is 22.2% (active).

On to `Nc1nn2c(C(F)(F)F)cc(=O)[nH]c2c1N=Nc1cccc(F)c1`, for which the result in [1], in experiment [2], in experiment [3], in experiment [4], in experiment [5] and in experiment [6] was inactive. Also, the result in experiment [7], in [8], in experiment [9], in experiment [10], in experiment [11] and in experiment [12] was inactive. In addition, the outcome in experiment [13], in experiment [14], in [15], in [16] and in [17] was inactive.

`O=C(COC(=O)c1nc(Cl)ccc1Cl)c1ccccc1Cl`: the outcome in [1], in experiment [2], in experiment [3], in [4], in experiment [5] and in experiment [6] was inactive. For the same compound, the outcome in experiment [7], in [8], in experiment [9], in experiment [10], in experiment [11] and in experiment [12] was inactive. The result in experiment [13], in [14], in [15], in experiment [16] and in experiment [17] was inactive.

On to `Cc1c(C(=O)NCCc2ccccc2)oc2ccccc12`, for which the result in experiment [1], in experiment [2], in [3], in [5], in [6] and in [7] was inactive. The outcome in [8], in [9], in experiment [10], in [11], in experiment [12] and in [13] was inactive. Further, the result in [14], in [16] and in experiment [17] was inactive. For the same compound, the potentiation in experiment [4] was 61% (active); in experiment [15], 45.7% (active).

In the case of `C=C(C)COc1ccc(-c2[nH]ncc2Oc2ccc(OC)cc2)c(O)c1`, the result in [1], in experiment [2], in [3], in [4], in [5] and in [6] was inactive. The outcome in experiment [7], in [8], in experiment [9], in [10], in experiment [11] and in [12] was inactive. Besides, the result in experiment [13], in experiment [14], in [15], in [16] and in experiment [17] was inactive.

In the case of `CCCCN(C)CCNC(=O)c1c[nH]c2ccc(S(=O)(=O)N(CC)CC)cc2c1=O`, the outcome in [1], in [2], in experiment [3], in experiment [5], in experiment [6] and in experiment [7] was inactive. Also, the outcome in experiment [8], in experiment [9], in experiment [10], in experiment [11], in [12] and in experiment [13] was inactive. The result in [14], in experiment [16] and in experiment [17] was inactive. Further, the results for the potentiation in experiment [4] and in [15] were 46% (active) and 26.4% (active), respectively.
